Molecules are shown by their SMILES. Activity calls are given as the source filed them. How the source made its calls: active means hit-call score of the fitted dose curve at least 0.9, where 1 is the maximum; inactive means score below 0.9.

For the experiment, the target named is Peroxisome proliferator-activated receptor gamma (Homo sapiens) (UniProt P37231). As to the kind of experiment: ERF_FR_NR_COA_hPPARG: Eurofins (ERF) Nuclear Receptor (NR) Functional Coactivator Assay for human Peroxisome Proliferator-activated Receptor gamma (PPARg) Agonism, conducted at France lab site. As for the experimental part:
ERF_FR_NR_COA_hPPARG is a biochemical, single-readout assay that uses extracted gene-proteins in a cell-free assay. Measurements were taken 2 hours after chemical dosing in a 384-well plate. See PPARgamma Human NHR Functional Agonist Coactivator Assay, Cerep.ERF_FR_NR_COA_hPPARG is an assay component calculated from the ERF_FR_NR_COA_hPPARG assay. It is designed to measure FRET using a type of binding reporter as detected by fluorescence intensity of Rosiglitazone with fluorimetry technology.Data from the assay component ERF_FR_NR_COA_hPPARG was analyzed at the assay endpoint, ERF_FR_NR_COA_hPPARG, in the positive analysis fitting direction relative to DMSO as the negative control and baseline of activity. Using a type of binding reporter, gain-of-signal activity can be used to understand changes in binding as they relate to gene PPARG. […]
Test compound and/or vehicle is incubated with the 2 nM receptors and coactivator peptide for 180 minutes at room temperature. Determination of the amount of complex formed is read spectrofluorimetrically (excitation: 337 nm, emission: 520/490 nm). Test compound-induced increase fluorescence by 50 percent or more (>/=50%) relative to 1 uM GW1929 response indicates possible PPARgamma receptor agonist activity. […]

Sequence of Peroxisome proliferator-activated receptor gamma (Homo sapiens) (P37231 whole entry, looked up): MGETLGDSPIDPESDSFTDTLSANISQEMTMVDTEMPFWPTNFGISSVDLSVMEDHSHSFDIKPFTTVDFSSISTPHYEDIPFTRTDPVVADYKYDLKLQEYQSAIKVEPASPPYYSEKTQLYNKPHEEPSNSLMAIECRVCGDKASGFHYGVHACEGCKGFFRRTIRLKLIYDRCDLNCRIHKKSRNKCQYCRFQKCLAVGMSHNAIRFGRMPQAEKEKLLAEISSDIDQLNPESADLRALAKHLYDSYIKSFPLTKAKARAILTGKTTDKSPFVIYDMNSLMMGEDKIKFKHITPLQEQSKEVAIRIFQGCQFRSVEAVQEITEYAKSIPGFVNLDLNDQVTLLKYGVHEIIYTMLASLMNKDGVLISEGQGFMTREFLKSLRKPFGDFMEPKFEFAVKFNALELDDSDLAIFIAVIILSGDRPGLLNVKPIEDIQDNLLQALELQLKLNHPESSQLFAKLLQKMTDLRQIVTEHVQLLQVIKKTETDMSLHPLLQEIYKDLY

Regarding `O=S(=O)(O)C(F)(F)C(F)(F)C(F)(F)C(F)(F)C(F)(F)C(F)(F)C(F)(F)C(F)(F)F`, the result was inactive.

The record behind these values is PubChem BioAssay AID2284386 (EPA ToxCast).
